Algae TAG accum = inducers of triacylglycerol accumulation in Chlamydomonas reinhardtii algae. calls only at 10 µM (by protocol). hit rate 0.84% among 44,000. Chlamydomonas reinhardtii TAG, Nile Red fluorescence, 72 h; call rule not given here;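 further: hits raise Nile Red signal meaning more stored TAG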
The depositor's hits bear a star. The full list was thinned out, with hits kept by preference.

CC(C)=C1C2CCC1C(C(=O)NCc1ccc(Cl)cc1)C2C(=O)O (stereo unspecified) was read as Algae TAG accum inactive.
`COc1ccc(Cc2noc(-c3ccccc3Cl)n2)cc1OC` gave Algae TAG accum inactive.
CCS(=O)(=O)N1CCN(C2CCCCCCC2)CC1 was read as Algae TAG accum active.
`COc1cc(C(=O)N2CCN(C34CC5CC(CC(C5)C3)C4)CC2)cc(OC)c1OC` gave Algae TAG accum inactive.
Screening CCc1nnc(NC(=O)c2cc(OC)c(OC)c(OC)c2)s1 returned Algae TAG accum inactive.
O=C(Nc1cccnc1)c1ccc(S(=O)(=O)c2ccc(Cl)cc2)cc1 was read as Algae TAG accum active.
`Cc1ccc(NC(=O)Cc2ccc(Br)cc2)cc1` gave Algae TAG accum inactive.
`COc1ccc(CN2CCCCC2C)c(C)c1C` (stereo unspecified) gave Algae TAG accum inactive.
Screening CCCN1CCC(N2CCN(S(=O)(=O)c3ccc(F)cc3)CC2)CC1 returned Algae TAG accum inactive.
COc1ccccc1/C=C/CN(C)CCN(C)C was read as Algae TAG accum inactive.
`CCc1nc2c(cnn2-c2ccccc2)c(=O)n1-c1cccnc1` gave Algae TAG accum inactive.
Screening COc1ccc(N2C(=O)CC(N3CCC(C(O)(c4ccccc4)c4ccccc4)CC3)C2=O)cc1 (stereo unspecified) returned Algae TAG accum inactive.
`COc1ccc(S(=O)(=O)N(CC(=O)NC(C)C)c2cc(C)cc(C)c2)cc1OC` gave Algae TAG accum active.
Screening c1ccc2c(c1)CCN(Cc1ccc3c(c1)OCO3)C2 returned Algae TAG accum active.
`COc1cccc(NC2=C(N(C)C)C(=O)c3ccccc3C2=O)c1` gave Algae TAG accum active.
`O=C(C1CCN(Cc2ccccc2O)CC1)N(CCO)Cc1ccccc1` gave Algae TAG accum inactive.
Screening O=C(c1sc2cc(Cl)cc(Cl)c2c1Cl)N1CCOCC1 returned Algae TAG accum inactive.
Cc1ccc(CN2CCC(C(=O)N3CCN(c4ccccc4F)CC3)CC2)o1 was read as Algae TAG accum active.
`Cc1cc(OCC(O)CN2CCN(c3ccccc3)CC2)ccc1C(C)C` (stereo unspecified) gave Algae TAG accum inactive.
`COc1ccc(Cl)cc1NC(=O)COc1cc(C)ccc1C(C)C` gave Algae TAG accum inactive.
O=C(Nc1ccc(S(=O)(=O)N2CCCC2)cc1)c1ccc(Cl)cc1Cl was read as Algae TAG accum active.
`CN1CCCN(Cc2cccc(Br)c2)CC1` gave Algae TAG accum inactive.
For O=[N+]([O-])c1cccc(CNC2CCCCCC2)c1 the results were Algae TAG accum active.
Screening C=CCc1cc(C)ccc1OCCCCN1CCCC1 returned Algae TAG accum inactive.
`O=[N+]([O-])c1ccc(CN2CCCCCC2)cc1` gave Algae TAG accum inactive.
Screening CC(C)(Oc1ccc(Cl)cc1)C(=O)N1CCN(c2ccccn2)CC1 returned Algae TAG accum inactive.
`O=C(Nc1cccc(Cl)c1)N1CCN(c2ccc(F)cc2)CC1` gave Algae TAG accum inactive.
Screening COc1ccc(NC(=O)CSc2nnnn2-c2ccc3c(c2)OCO3)cc1Cl returned Algae TAG accum inactive.
N#C/C(=C\c1cc2c(cc1Br)OCO2)c1nn(CCO)c(N)c1C#N was read as Algae TAG accum inactive.
O=C1C2C(C(=O)N1c1nccs1)C1C=CC2C12CC2 (stereo unspecified) was read as Algae TAG accum inactive.
For CCN(CC)c1ccc(CN2CCN(C)CC2)cc1 the results were Algae TAG accum inactive.
`CS(=O)(=O)N(CC(=O)Nc1cccc(Br)c1)c1ccc(F)cc1` gave Algae TAG accum inactive.
For O=C(O)CNC(=O)CSc1nc2ccccc2c(=O)n1-c1ccccc1 the results were Algae TAG accum inactive.
`CCCC(=O)Nc1ccc(NC(=O)c2cccc(Br)c2)cc1` gave Algae TAG accum inactive.
For COc1cc(C(=O)Nc2ccc(S(=O)(=O)Nc3ccc(C)cc3C)cc2)cc(OC)c1OC the results were Algae TAG accum inactive.
`Cc1ccc(S(=O)(=O)n2ccc(C)n2)cc1` gave Algae TAG accum inactive.
Screening CCN(CCN(C)C)C1CCC(C)CC1 (stereo unspecified) returned Algae TAG accum inactive.
`Cc1ccc(CN2CCC(C(=O)N3CCN(c4ccccc4F)CC3)CC2)cc1` gave Algae TAG accum inactive.
Screening CN(C)CCCOc1ccc(Cl)cc1Br returned Algae TAG accum inactive.
For CC(C)c1ccc(CN2CCC(O)CC2)cc1 the results were Algae TAG accum inactive.
For Cc1ccc(C(C)CCN2CCN(C)CC2)o1 (stereo unspecified) the results were Algae TAG accum inactive.
`O=C(COc1cccc([N+](=O)[O-])c1)Nc1ccccc1C(=O)O` gave Algae TAG accum inactive.
For Cc1occc1C(=O)Nc1cccc(Br)c1 the results were Algae TAG accum inactive.
Screening O=C(CN1CCCCC1)Nc1ncc(Cc2ccc(Br)cc2)s1 returned Algae TAG accum active.
`C/C=C(\C)CN1CCN(CCO)CC1` gave Algae TAG accum inactive.
`O=C(Nc1ccc(Cl)cc1F)c1c(F)c(F)c(F)c(F)c1F` gave Algae TAG accum active.
COc1ccc(NC(=O)c2ccc(C(=O)Nc3ccc(OC)cc3OC)nc2)c(OC)c1 was read as Algae TAG accum inactive.
Screening C=CCn1c(SCC(=O)NCCc2ccccc2)nnc1-c1ccc(Cl)cc1Cl returned Algae TAG accum active.
Screening CC(C)c1ccc(C(=O)Nc2ccccc2C(N)=O)cc1 returned Algae TAG accum inactive.
`COc1ccc(Br)cc1S(=O)(=O)N(CC(=O)N1CCCC1)c1ccccc1` gave Algae TAG accum inactive.
`COc1ccccc1OCCOc1ccc(C)cc1Br` gave Algae TAG accum inactive.
`O=C1CC(N2CCN(C/C=C/c3ccccc3)CC2)C(=O)N1c1ccc(Br)cc1` (stereo unspecified) gave Algae TAG accum inactive.
`CC(NC(=O)c1nc2ccccc2[nH]1)c1ccccc1` (stereo unspecified) gave Algae TAG accum inactive.
`COc1ccc(CNCc2ccc(C)cc2)c(OC)c1` gave Algae TAG accum active.
For Cc1ccc(OCCCn2ccnc2)c(Br)c1 the results were Algae TAG accum active.
COc1ccc(S(=O)(=O)N2CCN(Cc3ccc([N+](=O)[O-])cc3)CC2)cc1 was read as Algae TAG accum inactive.
Screening Cc1cccc(CNc2ccc3c(c2)OCO3)c1 returned Algae TAG accum inactive.
Screening Cc1ccc(-c2nc(NCCO)c3ccccc3n2)cc1 returned Algae TAG accum inactive.
Screening O=C(CN1CCCCC1)NC12CC3CC(CC(C3)C1)C2 returned Algae TAG accum active.
For CC(C)(C)NC(=O)c1cccc(NC(=O)CN2C(=O)c3ccccc3C2=O)c1 the results were Algae TAG accum inactive.
Screening CCOc1ccc(CN2CCC(C(=O)N(CCO)Cc3ccccc3)CC2)cc1 returned Algae TAG accum inactive.
COc1ccc(C)c(N2C(=O)CC(N3CCC(C(N)=O)CC3)C2=O)c1 (stereo unspecified) was read as Algae TAG accum inactive.
CC1(C)Cc2c(sc3c2c(=O)n(Cc2ccccc2)c2nnc(S)n32)CO1 was read as Algae TAG accum inactive.
Screening O=C(Nc1ccccc1C(=O)Nc1ccccc1Cl)c1ccncc1 returned Algae TAG accum active.
For Cc1cc(C)c(C)c(OCCCCN(C)C)c1 the results were Algae TAG accum inactive.
Cc1cc(Br)ccc1OCCCCN1CCCC1 was read as Algae TAG accum active.
For O=C1CC(Nc2ccc(N3CCOCC3)cc2)C(=O)N1c1ccc2c(c1)OCO2 (stereo unspecified) the results were Algae TAG accum inactive.
